G9a inh: G9a (human) methyltransferase inhibition; Potency, µM (series often up to 102 µM), inactives show at the highest dose activity, negative = inhibition, usual class: inhibitors; G9a H3K9 monomethylation, AlphaScreen, 2 h; AID 504332; Q96KQ7; 350,000 compounds, 8.8% hits; also: % is scaled to controls: 0 for no effect and ±100 for the full control effect; nearly all actives have a fitted effect of over 75% in size
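AlphaScreen detection with an anti-monomethyl H3K9 antibody quantified product after a 2 h room-temperature reaction containing 500 nM biotinylated H3K9 peptide, 20 µM SAM and 20 nM enzyme, which had been preincubated 15 min with compound.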
HP1b binding inh: inhibitors of HP1-beta chromodomain binding to methylated histone tails. AlphaScreen HP1-beta / biotin-H3K9me3 peptide binding. P83916. Potency, µM (doses to about 114 µM), inactives show at the top dose activity change, negative = inhibition, most hits filed as inhibitors. 390,000 compounds, 0.56% hits; also: nearly all actives have a fitted effect of over 70% in size
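AlphaScreen: HP1-beta (50 nM) preformed 30 min with biotin-H3(1-18)K9me3 peptide (50 nM) in PBS pH 7.4, 0.01% Tween-20. Compound added for 30 min at RT, then streptavidin donor/nickel chelate acceptor beads (10 ug/mL) for 30 min.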
BAZ2B block: BAZ2B (human) inhibition; Q9UIF8; AlphaScreen BAZ2B-H3K14Ac peptide displacement; Potency, µM (highest dose often 114 µM), inactives show top-dose activity change, negative = inhibition, most hits filed as inhibitors; 360,000 compounds, 4.4% hits; also: % is scaled to controls: 0 for no effect and ±100 for the full control effect; nearly all actives have a fitted effect of over 60% in size
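BAZ2B 50 nM plus b-H3(5-23)K14Ac 50 nM, PBS pH 7.4/0.01% Tween-20, 30 min RT; compound added (max 110 uM), 30 min RT; streptavidin donor/Ni-chelate acceptor beads 10 ug/mL final, 20 min dark; AlphaScreen read.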
JMJD2A Tudor: inhibitors of human JMJD2A Tudor domain | O75164 | AlphaScreen JMJD2A-Tudor / H3K4me3 peptide binding | Potency, µM (series often up to 114 µM), without a hit: top-dose activity change, negative = inhibition, usual class: inhibitors | 390,000 compounds, 4.4% hits | AID 504339; also: % is scaled to controls: 0 for no effect and ±100 for the full control effect; nearly all actives have a fitted effect of over 50% in size
Target sequence (O75164 whole entry, looked up, the tested form may be a part): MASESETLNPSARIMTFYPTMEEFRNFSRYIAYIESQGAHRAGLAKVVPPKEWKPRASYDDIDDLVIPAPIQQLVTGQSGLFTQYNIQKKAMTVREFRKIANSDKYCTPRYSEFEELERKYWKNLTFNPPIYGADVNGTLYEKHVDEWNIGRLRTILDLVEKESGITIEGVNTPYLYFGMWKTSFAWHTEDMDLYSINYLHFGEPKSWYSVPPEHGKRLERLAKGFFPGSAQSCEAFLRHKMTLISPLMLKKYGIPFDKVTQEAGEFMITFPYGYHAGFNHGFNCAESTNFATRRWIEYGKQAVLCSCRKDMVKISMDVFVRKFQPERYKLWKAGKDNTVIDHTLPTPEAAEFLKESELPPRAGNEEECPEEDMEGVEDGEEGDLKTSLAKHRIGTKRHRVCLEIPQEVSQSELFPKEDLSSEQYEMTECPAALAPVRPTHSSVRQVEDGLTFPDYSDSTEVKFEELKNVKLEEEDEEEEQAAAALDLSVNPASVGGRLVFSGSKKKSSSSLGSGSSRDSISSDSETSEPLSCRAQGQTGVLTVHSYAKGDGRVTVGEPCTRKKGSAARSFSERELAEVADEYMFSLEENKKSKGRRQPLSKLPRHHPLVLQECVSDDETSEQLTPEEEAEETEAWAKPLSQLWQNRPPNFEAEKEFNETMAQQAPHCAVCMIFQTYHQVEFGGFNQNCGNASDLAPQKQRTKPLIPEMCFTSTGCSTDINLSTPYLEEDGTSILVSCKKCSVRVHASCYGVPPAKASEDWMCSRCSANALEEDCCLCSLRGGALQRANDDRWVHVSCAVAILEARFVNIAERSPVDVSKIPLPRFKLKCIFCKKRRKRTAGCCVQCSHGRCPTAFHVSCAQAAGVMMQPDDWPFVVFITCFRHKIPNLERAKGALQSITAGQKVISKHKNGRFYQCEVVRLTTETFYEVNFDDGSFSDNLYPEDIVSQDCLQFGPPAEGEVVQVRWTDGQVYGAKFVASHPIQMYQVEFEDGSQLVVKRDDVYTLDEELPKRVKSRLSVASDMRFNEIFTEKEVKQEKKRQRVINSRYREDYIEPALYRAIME
Sfp PPTase inh: Sfp phosphopantetheinyl transferase inhibition; Q9F4F7; Biochemical Sfp PPTase activity, qHTS; Potency, µM, for inactives: largest response in the series, negative = inhibition, usual class: inhibitors; 310,000 compounds, 3.5% hits;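 also: the enzyme is Sfp with the accession as filed and its product quenches rhodamine fluorescence; 0% = enzyme reaction without inhibitor and -100% = no enzyme wells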
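Compounds were incubated with enzyme (final 15 nM) for 15 min at room temperature before substrate addition started the reaction. Fluorescence at 525 nm excitation, 598 nm emission was recorded immediately and after 30 minutes.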
Starred values were filed as active, the others as inactive; ? = inconclusive; · = no result shown; [ ] = another dose, or the depositor's remark. Most compounds without a hit are left out; they make up all but 12% or so of the library. Calls follow the shape of the dose curve; as a rule, active = well fitted curve in the direction sought with a large enough effect; inconclusive = small, poorly fitted or top-dose-only effect, or another doubt; inactive = no such curve, though single readings can be large; an effect the other way counts as inactive or inconclusive. Potency is read from the fitted curve at half-maximal effect.

SMILES	G9a inh	HP1b binding inh	BAZ2B block	JMJD2A Tudor	Sfp PPTase inh
Fc1ccc(N2CCN(C(=S)NCc3ccco3)CC2)cc1	?	-12%	?	?	11%
C/C(N)=C(/C#N)C(=O)CSc1nnc(Nc2c(C)cccc2C)s1	32µM*	?	-3%	56µM*	5%
Brc1ccc([C@H]2CN3CCSC3=N2)cc1	?	?	·	6.3µM*	·
CCOC(=O)c1ccc(NC(=O)c2c(NCc3cccs3)sc3c2CCCCC3)cc1	7.9µM*	-23%	?	56µM*	·
CC1(C)C2CCC1(C)C(OC(=O)CNc1ccccc1)C2 (stereo not given)	-5%[12.7 µM]	43%	12%	0%[11.4 µM]	-4%
CC1=CCC(C(=O)O)C(C(=O)NC2CCCCC2)C1 (stereo not given)	32µM*	?	50µM*	56µM*	9%
COc1ccc(OC)c(Nc2nc(C3CC3)nc3c2nnn3Cc2ccccc2)c1	41%	45%	0%	9%	6%
Cc1cc(C)n(CCc2nc(-c3cccs3)cs2)n1	?	51%	5%	3%	?
CC1CCCC(C)N1S(=O)(=O)c1ccc(NC(=O)CNCC2CCCO2)cc1 (stereo not given)	8.9µM*	6%	56µM*	18µM*	-2%
CCN(CC)CCCNC(=O)c1nn(C)c2c1CS(=O)(=O)c1ccccc1-2	25µM*	16%	-7%	-15%	·
O=[N+]([O-])c1cccc2c(S(=O)(=O)N3CCCCC3)cccc12	56µM*	?	71µM*	?	-3%
NS(=O)(=O)c1ccc(NC(=O)c2ccc(S(=O)(=O)N3CCc4ccccc43)cc2)cc1	32µM*	28%	-14%	-26%	6%
CCOC(=O)c1c(NC(=O)CSc2ncnc3ccccc23)sc(C)c1C	-8%[59 µM]	4%	8%	-11%	?
Cc1ccc(Cn2c(=N)n(CC(O)c3ccco3)c3ccccc32)cc1 (stereo not given)	-46%[12.7 µM]	-6%	?	?	-1%
CC1=CC(=O)C=C(C)C1=NOC(=O)/C=C\c1ccccc1	-8%[59 µM]	1%	-2%	-23%	-9%
S=c1[nH]nc(C2CCCCC2)n1/N=C/c1cccc(Cl)c1Cl	8.9µM*	-14%	-4%	-36%	-3%
Cc1cc(N)n(-c2ccccc2C)n1	23%	-4%	9%	-7%	12%
O=C(CCCN1C(=O)CSc2ncccc21)N1CCN(Cc2ccccc2)CC1	35µM*	71%	-1%	-6%	6%
Cc1nc(CCNC(=O)CC2C(=O)NCCN2Cc2ccc(F)cc2)sc1C (stereo not given)	56µM*	25%	-2%	-16%	32µM*
Cc1cc2cc(CN(CCCN3CCOCC3)C(=O)NC3CCCCC3)c(=O)[nH]c2cc1C	14µM*	10%	7%	-21%	45µM*
O=C1CCCC(O)=C1C=Nc1cccc(C(F)(F)F)c1	-1%	7%	·	-17%	9%
COc1cc(CNCc2cc(OC)ccc2OC)cc(OC)c1	25µM*	?	?	28µM*	-5%
Fc1ccccc1OCCCCCCN1CCCC1	-50%[59 µM]	17%	4%	-18%	-15%
Cc1[nH]c(C(=O)O)c(C#N)c1C(=O)c1ccccc1	?	15%	-18%	-14%	-4%
CCOC(=O)c1[nH]cnc1C(=O)N[C@@H](C)c1ccccc1	7%[0.501 µM]	33%	56µM*	-20%	·
SMILES	G9a inh	HP1b binding inh	BAZ2B block	JMJD2A Tudor	Sfp PPTase inh
CC(NS(=O)(=O)c1ccccc1)C(c1cccs1)N1CCN(c2ccccc2)CC1 (stereo not given)	?	19%	-11%	-33%	-6%
CC(C)Sc1nc2[nH]ncc2c(=O)[nH]1	35µM*	32%	-29%	-2%	50µM*
CS(=O)(=O)N1CCC[C@@]2(CCN(c3ncccn3)C2)C1	1%[12.7 µM]	·	·	·	17%
COc1ccc(NC(=O)c2ccco2)c([N+](=O)[O-])c1	?	-12%	-39%	-25%	3%
O=C(O)c1ccc(S(=O)(=O)N2CCCC2)cc1	-2%	49%	-7%	4%	4%
CC(=O)NN1C(=O)/C(=C\c2ccc(Br)o2)SC1=S	40µM*	?	?	-26%	56µM*
